# ± gives the standard deviation of the averaged measurements. Over roughly 25,000 sequences, “ln(normalized median fluorescence intensity)” has its median near 8.9; the highest 2% begin near 10. The sample as a whole holds a higher share of the highest values than the screen did.
# Tested on: PfAP2-LT AP2 domain (GST-tagged)
# Assay: gcPBM binding intensity (ln(normalized median fluorescence intensity)); higher = stronger DNA binding
# Procedure, shortened: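 For binding intensity, the highest Masliner-normalised natural-log median intensity across replicate spots of either probe orientation was taken. Protein bound to the array was stained with Alexa488 anti-GST antibody and scanned at 488 nm. The protein, GST-tagged P. falciparum DNA-binding domains from E. coli at about 25 μg on average, had been applied for 1 h to an Agilent 4 × 180k array of primer-extended double-stranded 36-bp intergenic genomic probes and negative controls.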
row,Sequence,gcPBM binding intensity (ln)
1,CATAATACAGATAACACACACAATTATACATAAAAT [CACACA_site5742],9.59 ± 0.39
2,TTAACAAATAAACACACACACACACCCAAAAAAAAA [CACACA_site8068],10.3 ± 0.2
3,TATTAAACTTGACACACACACACACGCATATATAAA [CACACA_site6496],10.1 ± 0.14
4,TATATACACCCACATACACACAAATAAAAAAACACC [CACACA_site3414],9.64 ± 0.31
5,TATAATCATATACACGCATGTATAAAATTTAATACT [TGCATGCA_site700],8.96 ± 0.35
6,TATTTTTTTTCGTAATGTACATAAAAAATGCAAAAA [XGTACX_site8491],8.27 ± 0.36
7,TGCATTATATTAAATTTTTTATTTGTTGATGTTATA [GTGCAC_negctrl_site371],8.57 ± 0.47
8,AGAGAGAGAAATACAAGTACATGTGAAACCAATCTA [XGTACX_site2767],9.04 ± 0.46
9,AAAAGGAACAGACACACACACATATATATATATATA [CACACA_site3587],10.3 ± 0.29
10,TATCTGTATTTGTATACACACAAATGTATTTATTTA [CACACA_site4830],8.94 ± 0.44
11,AACACAGATAAATTAACACACACACCCATATATATA [CACACA_site9310],9.85 ± 0.23
12,CATACAGACGAACACACACACATATAAATATAAATA [CACACA_site6443],9.7 ± 0.38
13,CACAAACAGACAAACACACACACACGGACATACATA [CACACA_site6350],10.1 ± 0.11
14,ATAATCCACAAGCACACACACACACCCATATATATA [CACACA_site1268],10.1 ± 0.35
15,ATTATGTGCCAATACACACACACATCTATATTTATA [CACACA_site6359],9.67 ± 0.18
16,AATTAAATGATTTATACATGCATATAAATATAAATA [TGCATGCA_site579],8.71 ± 0.43
17,ACAGAAAAAAAACACACACACATAATATACATACAT [CACACA_site1932],9.82 ± 0.19
18,AACAAAATTGAAGGAACACACATACATATTTATATA [CACACA_site6227],9.07 ± 0.41
19,AGTATAAAATTTGGTTGTACATTTTTAAAAAAATTA [XGTACX_site7519],8.29 ± 0.42
20,AAAAAAATTAAACACACACACACATATATATATATA [CACACA_site4718],10.1 ± 0.27
21,GTATATATGTATGTATGTACGTATATAGTTATGTAT [XGTACX_site6769],8.98 ± 0.3
22,AGAAAAAAAAAAAAAAAACACACGGTACATTCAAAG [CACACA_site2],8.84 ± 0.43
23,TTTTAAGTTTTTGAATGTACGTAATTTGTAAATTCT [XGTACX_site2448],8.49 ± 0.47
24,TATATATATATATGTACACACACACCGATAAATAAA [CACACA_site8041],9.69 ± 0.15

row,Sequence,gcPBM binding intensity (ln)
1,TAACAAATATTATTTTGTACATAATATATATATATA [XGTACX_site6898],8.6 ± 0.32
2,CAGGCACTAATAAACACACACATATAAATATAAATA [CACACA_site6320],9.38 ± 0.59
3,TAATGGAGAAAAAAAAAACACACGGTACATTCAAAG [CACACA_site3117],9.01 ± 0.46
4,TTAATATGAAAACTCTGTACCCAACCTTCTTATGGA [XGTACX_site2126],8.62 ± 0.28
5,TATATATATAAACACACACACATATATATATATATA [CACACA_site4584],9.94 ± 0.14
6,TACATACATACATACACACACATATAGATTTATATA [CACACA_site6999],9.48 ± 0.28
7,TGTTATTCTGCATATACACACAAATAACAATTTAAA [CACACA_site6943],8.67 ± 0.38
8,ACATACATACCCCCACGTACGTACCGAAACACCACC [XGTACX_site1982],9.74 ± 0.028
9,ATAAAAATATAATTGAGTACATATGAATAGTCCTAT [XGTACX_site6281],8.65 ± 0.42
10,ATAATATGAAAACACACACACACACTAATAAAAAAA [CACACA_site8617],10.3 ± 0.16
11,ACATCAAGCAGACACACACACACACCCACCCACCGA [CACACA_site371],10.4 ± 0.11
12,CACCCCCACAGACACACACACACACCCACATATATA [CACACA_site365],10.54 ± 0.035
13,TATGAAAAAAAAAAAAAAAAAAAAAAAAAAAAAAAA [XGTACX_negctrl_site587],8.02 ± 0.15
14,ATATATATATATATATATATATATATATTTATATAT [GTGCAC_negctrl_site180],9.39 ± 0.042
15,TTAAAAAAATATAATACACACCAAAAATATGCACAT [CACACA_site5209],9.03 ± 0.38
16,CCCCATATAATGAACACACACACTCCTCATAATTAA [CACACA_site628],10.33 ± 0.099
17,AAAAAAAAAAAAAAAAAAAAAAAAAAATATATATAT [CACACA_negctrl_site271],8.74 ± 0.28
18,ATATATTACAATATATGTACTTAATTTGCTTAAATA [XGTACX_site7912],8.6 ± 0.52
19,CTAAAATACGGACACACACACACATATATATATATA [CACACA_site6138],10.3 ± 0.11
20,CTTTTTTGTTAAAGTGTGCGCAATAGTTATAGACTT [GTGCAC_site9670],8.87 ± 0.38
21,TATAAATAAAGACACACACACATATAAATAAATATA [CACACA_site7155],9.68 ± 0.26
22,ATGTATAATATTTTCACACACAAGAAAAAAGAAAAG [CACACA_site3591],9.27 ± 0.36
23,CGTGGGAGCAGACACACACACACACGCATATTTATA [CACACA_site6290],9.89 ± 0.45
24,ATAATATGAAATATAACACACATATATAAAAACATT [CACACA_site866],9.11 ± 0.33

# — the supplement of paper PMC11417369
